PubChem BioAssay (NCI)
The panel holds about 83,000 compounds, 20% with a hit somewhere; the sample as a whole holds those more often.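 Values shown are percent growth following 48 h exposure of cells in 96-well plates to a single concentration of compound; below 10 was considered active.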 The source made the active and inactive calls.

Tested on: HCC-2998 colon
Test: NCI-60 one-dose screen, 48 h (100 = growth as untreated, 0 = no growth, -100 = all killed)
Conditions: 10 µM unless noted

Row | SMILES | growth
1 | CCCCCN1C=C/C(=C\C(=O)N(C)c2ccc(Oc3ccccc3)cc2)c2ccccc21 | 86.7% (inactive)
2 | CNC(=O)c1cncc(Cn2nc(C)c(NC(=O)c3ccc(COc4ccc(C(F)(F)F)cc4C)cc3)c2C)c1 | 77.8% (inactive)
3 | Nc1c(C(=O)Nc2ccnc3ccccc23)sc2nc3c(cc12)CN(Cc1ccccc1)CC3 | 103% (inactive)
4 | CC1=C(C(=O)/C=C/c2ccc(N(C)C)cc2)C(c2ccccc2)NC(=S)N1 (stereo unspecified) | 108% (inactive)
5 | Nc1nc(Nc2ccccc2SSc2ccccc2Nc2nc(N)nc(-c3cccs3)n2)nc(-c2ccsc2)n1 | 111% (inactive)
6 | COc1cc2c(cc1OC)C(=O)/C(=C/c1cc(C)c(O)c(C)c1)S2 | 60.4% (inactive)
7 | COc1cc2c(=O)n(CCCN(C)C)c3c4cc5c(cc4ccc3c2cc1OC)OCO5 | 86.8% (inactive)
8 | CCN(CC)CC[n+]1cc2cc(OC)c(OC)cc2c2ccc3cc4c(cc3c21)OCO4 | 18.7% (inactive)
9 | O=C(Nc1ccc(NC(=O)c2cc(=O)[nH]c3ccccc23)cc1)Nc1cccc(Cl)c1 | 83.6% (inactive)
10 | COc1ccc(/C=C2\Oc3cc(OCCCN4CCCCC4)ccc3C2=O)cc1OC | 108% (inactive)
11 | Cc1nc(N)nc(N[C@@H](C)c2nc3cccc(NCc4ccc(C(=O)NO)cc4)c3c(=O)n2-c2ccccc2)n1 | 98% (inactive)
12 | Cc1ccc(/C=N/NC(=O)CSc2nc3ccccc3c(=O)n2Cc2ccc(S(N)(=O)=O)cc2)cc1 | 99.9% (inactive)
13 | COc1cc(/C(C)=C(\c2ccc(Cl)cc2)c2ccc(OCCN3CCCC3)cc2)ccc1F | 57.4% (inactive)
14 | COc1cc2nc(-c3ccc(Cl)cc3)cc(OCCCN3CCOCC3)c2cc1OC | 66.8% (inactive)
15 | COc1ccc(NC(N)=NCCCOc2ccc(F)cc2)cc1 | 76.3% (inactive)
16 | COC(=O)CNC(=O)[C@]12CCC(C)(C)C[C@H]1C1=CC[C@@H]3[C@@]4(C)Cc5c([nH]c6ccccc56)C(C)(C)[C@@H]4CC[C@@]3(C)[C@]1(C)CC2 | 103% (inactive)
17 | C[C@H]1[C@H](C)CC[C@]2(C(=O)Nc3ccc4ncccc4c3)CC[C@]3(C)C(=CC[C@@H]4[C@@]5(C)CCCNC(C)(C)[C@@H]5CC[C@]43C)[C@H]12 | -84.4% (active)
18 | COc1cc(NC(C)CCCNC(=O)CCC(=O)NCCCNCCCCCCCCCCNCCCNC(=O)CCC(=O)NCCCC(C)Nc2cc(OC)cc3cccnc23)c2ncccc2c1 (stereo unspecified) | 79.8% [8 µM] (inactive)

Row | SMILES | growth
19 | CCCCCN1C=C/C(=C\C(=O)n2ccc3ccccc32)c2ccccc21 | 107% (inactive)
20 | Cc1cc2nc3c4ccc(Br)cc4n(CCN(C)C)c3nc2cc1C | 17% (inactive)
21 | CC1(C)CC(=O)C2=C(C1)N(c1ccc(F)cc1F)C(N)=C(C#N)C2c1cc(Br)ccc1F (stereo unspecified) | 107% (inactive)
22 | C[C@H]1[C@H](C)CC[C@]2(C(=O)NCC#CCN3CCN(C)CC3)CC[C@]3(C)C(=CC[C@@H]4[C@@]5(C)Cc6c([nH]c7ccccc67)C(C)(C)[C@@H]5CC[C@]43C)[C@H]12 | 76.6% (inactive)
23 | COc1cc2nc(-c3ccc(C(F)(F)F)cc3)cc(OCCCN3CCOCC3)c2cc1OC | 43.4% (inactive)
24 | O=C1c2c(c3c4cccc(F)c4[nH]c3c3ccc4ccccc4c23)C(=O)N1O | 76.3% (inactive)
25 | O=C1OC(Cc2ccccc2)C1c1ccccc1 (stereo unspecified) | 99.5% (inactive)
26 | COc1cccc(/C=N/NC(=O)c2cnn3c2NC(c2ccccc2)C3)c1Oc1ccccc1 (stereo unspecified) | 91% (inactive)
27 | COc1ccc(NC(=O)c2cc(NCc3cc(O)ccc3O)ccc2O)cc1 | 107% (inactive)
28 | COc1cc2nc(-c3ccc(Cl)cc3)cc(OCCCN3CCCC3)c2cc1OC | 72.4% (inactive)
29 | COc1ccc(C/C(=C(\C)c2ccc(OCCN3CCCC3)cc2)c2ccc(OCCN3CCCC3)cc2)cc1 | 68.9% (inactive)
30 | COc1cc(NC(C)CCCNC(=O)CCC(=O)NCCCNCCCCCCCCNCCCNC(=O)CCC(=O)NCCCC(C)Nc2cc(OC)cc3cccnc23)c2ncccc2c1 (stereo unspecified) | 69.5% (inactive)
31 | COc1ccc(Cc2cnc(NC(=O)c3ccc4c(c3)OCCO4)s2)cc1 | 18.8% (inactive)
32 | CC(=O)N1c2ccccc2NC2=C(C(=O)NC2(C)C)C1c1ccco1 (stereo unspecified) | 88.1% (inactive)
33 | O=S(=O)(NCCNc1nccc(-c2c(-c3cccc(F)c3)nc3sccn23)n1)c1ccc(Cl)cc1 | 83.4% (inactive)
34 | CC(Sc1nc2sc3c(c2c(=O)n1-c1ccc(Cl)cc1)CCCC3)C(=O)Nc1nc(-c2ccc(Br)cc2)cs1 (stereo unspecified) | 101% (inactive)
35 | C[C@@H](Nc1ncnc2ccc(-c3cnc(N)nc3)cc12)c1ccc(F)cc1 | 87.1% (inactive)
36 | CC1(C)CC[C@]23CC[C@]4(C)[C@H](CC[C@@H]5[C@@]6(C)CCCNC(C)(C)[C@@H]6CC[C@]54C)[C@H]2[C@H]1OC3 | -55.5% (active)
